# Measured values as given in the supplement of paper PMC10849652.
# The full data set covers some 8,800 targets. This sample favours those with a hit. About 0.5% of all pairs of compound and target were hits. A number with no mark means an inactive call.
# How the values were obtained:
# Assay in all cases: log2 fold change, soluble protein after heating vs DMSO (PISA); higher = thermal stabilisation; K562 lysate, 10 uM; active = over 0.2 and 3.5 SD of the protein, either way, in both replicates (recomputed)
# lapatinib = compound: CS(=O)(=O)CCNCc1ccc(-c2ccc3ncnc(Nc4ccc(OCc5cccc(F)c5)c(Cl)c4)c3c2)o1 [lapatinib]
# How it was run: (§1)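 K562 pellets were dounce-homogenised in PBS pH 7.4 with 1 mM MgCl2, and the crude extract at 1 mg/mL protein was treated with 10 μM compound for 30 min. Aliquots were heated for 3 min across 48°C-58°C, pooled, and brought to 0.5% NP-40 at 4°C; soluble protein was the supernatant after 21,000xg for 90 min. Soluble protein was quantified by TMTpro 16plex LC-MS/MS with channel sums equalised, and reported as log2 fold change in thermal stability against DMSO controls, with values from duplicates.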
# pictilisib = compound: CS(=O)(=O)N1CCN(Cc2cc3nc(-c4cccc5[nH]ncc45)nc(N4CCOCC4)c3s2)CC1 [pictilisib]
# How it was run: as §1
# crizotinib = compound: C[C@@H](Oc1cc(-c2cnn(C3CCNCC3)c2)cnc1N)c1c(Cl)ccc(F)c1Cl [crizotinib]
# How it was run: as §1
# [1] = compound: C[C@H](C1=CC=C(C=C1)C(=O)NC2=C3C=CNC3=NC=C2)N
# How it was run: as §1
# duvelisib = compound: C[C@H](Nc1ncnc2nc[nH]c12)c1cc2cccc(Cl)c2c(=O)n1-c1ccccc1 [duvelisib]
# How it was run: as §1
# gandotinib = compound: Cc1cc(Nc2cc(CN3CCOCC3)c3nc(C)c(Cc4ccc(Cl)cc4F)n3n2)n[nH]1 [gandotinib]
# How it was run: as §1
# tozasertib = compound: Cc1cc(Nc2cc(N3CCN(C)CC3)nc(Sc3ccc(NC(=O)C4CC4)cc3)n2)n[nH]1 [tozasertib]
# How it was run: as §1
# doramapimod = compound: Cc1ccc(-n2nc(C(C)(C)C)cc2NC(=O)Nc2ccc(OCCN3CCOCC3)c3ccccc23)cc1 [doramapimod]
# How it was run: as §1
# bafetinib = compound: Cc1ccc(NC(=O)c2ccc(CN3CC[C@H](N(C)C)C3)c(C(F)(F)F)c2)cc1Nc1nccc(-c2cncnc2)n1 [bafetinib]
# How it was run: as §1
# [2] = compound: Cc1cccc(CC(=O)N2CCc3c2ccc(-c2cn(C)c4ncnc(N)c24)c3F)n1
# How it was run: as §1
# UniProt Q9H204, sequence (Q9H204 whole entry, looked up): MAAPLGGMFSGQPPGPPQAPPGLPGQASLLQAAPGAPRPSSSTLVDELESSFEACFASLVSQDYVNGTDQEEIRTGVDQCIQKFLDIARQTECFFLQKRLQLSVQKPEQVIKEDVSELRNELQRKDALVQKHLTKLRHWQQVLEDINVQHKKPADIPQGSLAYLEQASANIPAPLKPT
# UniProt Q6ZRR7, sequence (Q6ZRR7 whole entry, looked up): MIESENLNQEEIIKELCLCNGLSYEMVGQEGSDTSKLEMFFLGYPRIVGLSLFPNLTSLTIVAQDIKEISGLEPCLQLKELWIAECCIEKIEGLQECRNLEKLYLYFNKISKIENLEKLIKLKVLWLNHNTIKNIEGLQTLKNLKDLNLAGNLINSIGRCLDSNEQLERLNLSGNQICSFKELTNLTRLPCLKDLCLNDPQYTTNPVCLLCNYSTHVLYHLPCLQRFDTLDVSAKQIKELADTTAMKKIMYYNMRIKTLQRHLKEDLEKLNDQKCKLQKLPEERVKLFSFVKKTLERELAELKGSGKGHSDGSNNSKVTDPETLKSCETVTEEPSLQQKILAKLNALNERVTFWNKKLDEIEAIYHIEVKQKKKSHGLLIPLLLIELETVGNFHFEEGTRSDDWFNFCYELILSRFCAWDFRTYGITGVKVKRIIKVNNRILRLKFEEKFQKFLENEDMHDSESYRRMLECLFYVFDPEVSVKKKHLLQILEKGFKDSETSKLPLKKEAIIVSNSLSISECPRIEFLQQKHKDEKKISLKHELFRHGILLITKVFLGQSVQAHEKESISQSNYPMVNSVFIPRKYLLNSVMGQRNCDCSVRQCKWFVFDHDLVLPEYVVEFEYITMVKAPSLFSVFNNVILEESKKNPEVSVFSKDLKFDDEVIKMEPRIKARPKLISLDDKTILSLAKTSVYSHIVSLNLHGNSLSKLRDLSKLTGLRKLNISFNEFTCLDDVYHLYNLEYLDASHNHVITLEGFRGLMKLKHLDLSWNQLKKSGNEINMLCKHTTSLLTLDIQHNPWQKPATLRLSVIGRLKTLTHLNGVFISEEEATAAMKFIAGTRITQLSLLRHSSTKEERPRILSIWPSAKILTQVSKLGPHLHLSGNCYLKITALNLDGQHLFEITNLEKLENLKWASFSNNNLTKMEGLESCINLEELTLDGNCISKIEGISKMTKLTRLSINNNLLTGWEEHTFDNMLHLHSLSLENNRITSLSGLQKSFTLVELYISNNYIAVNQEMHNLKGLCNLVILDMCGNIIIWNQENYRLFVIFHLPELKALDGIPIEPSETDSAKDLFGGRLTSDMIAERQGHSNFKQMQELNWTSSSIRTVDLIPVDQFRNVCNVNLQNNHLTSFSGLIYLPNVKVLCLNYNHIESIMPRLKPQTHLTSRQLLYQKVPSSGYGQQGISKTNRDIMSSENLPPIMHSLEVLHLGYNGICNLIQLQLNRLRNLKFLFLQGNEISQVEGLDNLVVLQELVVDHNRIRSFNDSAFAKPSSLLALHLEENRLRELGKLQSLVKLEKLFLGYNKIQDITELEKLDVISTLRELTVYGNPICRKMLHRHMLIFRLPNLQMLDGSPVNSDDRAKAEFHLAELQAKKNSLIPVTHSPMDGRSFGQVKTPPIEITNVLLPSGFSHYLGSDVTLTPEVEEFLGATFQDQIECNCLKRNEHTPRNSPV
# UniProt O95396, sequence (O95396 whole entry, looked up): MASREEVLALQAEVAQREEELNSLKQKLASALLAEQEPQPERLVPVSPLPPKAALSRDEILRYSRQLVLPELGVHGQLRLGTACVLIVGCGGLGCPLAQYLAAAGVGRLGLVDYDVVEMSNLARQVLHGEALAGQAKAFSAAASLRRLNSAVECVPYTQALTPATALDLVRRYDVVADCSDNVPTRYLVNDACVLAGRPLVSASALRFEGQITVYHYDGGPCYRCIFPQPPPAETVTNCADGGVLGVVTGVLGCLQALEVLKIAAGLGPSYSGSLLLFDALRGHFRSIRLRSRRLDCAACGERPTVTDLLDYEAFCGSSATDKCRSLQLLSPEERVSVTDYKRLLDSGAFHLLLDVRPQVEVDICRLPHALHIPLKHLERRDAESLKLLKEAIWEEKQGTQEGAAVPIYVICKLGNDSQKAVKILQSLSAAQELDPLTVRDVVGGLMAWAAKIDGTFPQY
# UniProt Q8N3R9, sequence (Q8N3R9 whole entry, looked up): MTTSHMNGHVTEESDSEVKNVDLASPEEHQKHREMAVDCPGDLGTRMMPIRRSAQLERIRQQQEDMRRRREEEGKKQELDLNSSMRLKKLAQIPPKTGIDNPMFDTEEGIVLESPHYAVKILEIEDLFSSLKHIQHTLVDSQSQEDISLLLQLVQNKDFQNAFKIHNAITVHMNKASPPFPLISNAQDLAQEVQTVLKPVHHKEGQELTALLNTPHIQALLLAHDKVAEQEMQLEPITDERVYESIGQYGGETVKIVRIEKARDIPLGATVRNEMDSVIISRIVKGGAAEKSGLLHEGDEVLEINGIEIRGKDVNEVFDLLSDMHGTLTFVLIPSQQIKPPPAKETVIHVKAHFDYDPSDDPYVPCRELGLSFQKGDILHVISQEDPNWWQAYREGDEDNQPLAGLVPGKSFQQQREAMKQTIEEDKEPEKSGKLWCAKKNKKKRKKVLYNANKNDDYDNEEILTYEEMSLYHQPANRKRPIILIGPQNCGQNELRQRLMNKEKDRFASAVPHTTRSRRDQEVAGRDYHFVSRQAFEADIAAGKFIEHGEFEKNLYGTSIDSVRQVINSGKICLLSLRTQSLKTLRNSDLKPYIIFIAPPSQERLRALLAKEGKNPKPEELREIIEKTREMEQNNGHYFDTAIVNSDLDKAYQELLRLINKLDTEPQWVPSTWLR
# UniProt O95819, sequence (O95819 whole entry, looked up): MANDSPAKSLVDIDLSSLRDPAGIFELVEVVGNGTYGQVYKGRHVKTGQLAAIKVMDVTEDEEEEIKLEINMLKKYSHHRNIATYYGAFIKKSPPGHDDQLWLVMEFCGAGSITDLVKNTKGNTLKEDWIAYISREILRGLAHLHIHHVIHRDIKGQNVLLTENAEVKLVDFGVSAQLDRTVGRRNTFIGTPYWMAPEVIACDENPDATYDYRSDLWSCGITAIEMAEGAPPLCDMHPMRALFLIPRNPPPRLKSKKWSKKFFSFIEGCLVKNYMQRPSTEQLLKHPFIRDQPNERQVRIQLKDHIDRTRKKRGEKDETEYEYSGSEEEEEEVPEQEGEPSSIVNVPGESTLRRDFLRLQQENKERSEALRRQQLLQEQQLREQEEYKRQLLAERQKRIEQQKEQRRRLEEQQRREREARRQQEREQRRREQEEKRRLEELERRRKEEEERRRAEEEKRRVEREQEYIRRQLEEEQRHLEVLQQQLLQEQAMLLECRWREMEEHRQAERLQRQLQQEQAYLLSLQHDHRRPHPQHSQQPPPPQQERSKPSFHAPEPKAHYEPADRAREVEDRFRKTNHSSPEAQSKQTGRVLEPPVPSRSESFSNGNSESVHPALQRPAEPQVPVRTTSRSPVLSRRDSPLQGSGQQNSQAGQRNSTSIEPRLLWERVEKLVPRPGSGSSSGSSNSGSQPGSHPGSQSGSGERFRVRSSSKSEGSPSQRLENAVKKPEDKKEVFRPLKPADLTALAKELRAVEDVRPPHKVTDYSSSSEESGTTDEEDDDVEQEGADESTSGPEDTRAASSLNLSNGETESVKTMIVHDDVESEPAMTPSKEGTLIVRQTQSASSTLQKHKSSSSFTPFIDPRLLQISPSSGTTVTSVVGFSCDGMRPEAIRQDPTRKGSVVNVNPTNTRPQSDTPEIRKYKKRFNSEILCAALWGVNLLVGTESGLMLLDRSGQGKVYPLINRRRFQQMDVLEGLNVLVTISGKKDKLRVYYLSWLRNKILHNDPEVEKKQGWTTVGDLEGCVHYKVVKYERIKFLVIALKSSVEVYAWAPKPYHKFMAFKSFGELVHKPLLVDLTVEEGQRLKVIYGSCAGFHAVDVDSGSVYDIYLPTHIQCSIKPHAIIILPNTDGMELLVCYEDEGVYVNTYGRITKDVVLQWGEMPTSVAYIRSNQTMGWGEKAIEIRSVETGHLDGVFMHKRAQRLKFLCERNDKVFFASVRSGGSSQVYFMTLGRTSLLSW
# UniProt Q14703, sequence (Q14703 whole entry, looked up): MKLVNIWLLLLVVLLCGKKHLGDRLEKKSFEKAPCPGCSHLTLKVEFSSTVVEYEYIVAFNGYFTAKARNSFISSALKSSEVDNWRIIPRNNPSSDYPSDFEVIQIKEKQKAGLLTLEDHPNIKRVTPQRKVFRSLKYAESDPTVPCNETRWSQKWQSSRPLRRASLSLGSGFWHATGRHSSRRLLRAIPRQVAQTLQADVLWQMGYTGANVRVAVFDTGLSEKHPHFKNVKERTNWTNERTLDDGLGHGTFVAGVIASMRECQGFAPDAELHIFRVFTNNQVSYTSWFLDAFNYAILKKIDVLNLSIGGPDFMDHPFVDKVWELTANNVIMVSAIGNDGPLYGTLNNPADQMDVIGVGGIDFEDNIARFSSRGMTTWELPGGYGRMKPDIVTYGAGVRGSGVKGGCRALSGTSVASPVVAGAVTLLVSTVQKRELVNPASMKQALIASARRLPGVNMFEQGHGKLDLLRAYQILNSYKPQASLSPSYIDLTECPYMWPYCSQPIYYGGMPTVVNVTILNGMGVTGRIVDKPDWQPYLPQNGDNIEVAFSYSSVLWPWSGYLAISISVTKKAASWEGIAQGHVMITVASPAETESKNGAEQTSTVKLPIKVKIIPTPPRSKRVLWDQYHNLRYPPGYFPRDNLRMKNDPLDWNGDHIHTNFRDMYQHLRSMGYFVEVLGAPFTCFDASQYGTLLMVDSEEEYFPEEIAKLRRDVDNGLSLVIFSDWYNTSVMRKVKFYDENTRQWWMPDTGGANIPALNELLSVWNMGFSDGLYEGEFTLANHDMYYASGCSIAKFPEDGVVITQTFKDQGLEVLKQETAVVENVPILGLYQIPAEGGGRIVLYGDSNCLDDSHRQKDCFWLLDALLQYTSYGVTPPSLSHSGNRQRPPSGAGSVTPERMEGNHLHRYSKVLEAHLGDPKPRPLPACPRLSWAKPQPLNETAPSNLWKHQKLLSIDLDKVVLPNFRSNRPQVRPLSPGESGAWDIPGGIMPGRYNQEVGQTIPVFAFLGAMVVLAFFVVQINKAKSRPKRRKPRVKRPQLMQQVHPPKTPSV
Target,log2 fold change (lapatinib),log2 fold change (pictilisib),log2 fold change (crizotinib),log2 fold change [1],log2 fold change (duvelisib),log2 fold change (gandotinib),log2 fold change (tozasertib),log2 fold change (doramapimod),log2 fold change (bafetinib),log2 fold change [2]
MIF4GD isoform 3 (UniProt A9UHW6),-0.008,-0.054,0.012,0.023,0.041,0.021,0.005,0.025,-0.03,0.013
MAST4 (UniProt O15021),-0.12,0.122,0.079,-0.065,-0.089,0.374,0.274,-0.121,-0.103,0.017
METTL7A (UniProt Q9H8H3),0.023,0.019,0.177,-0.019,0.021,0.226,-0.081,0.071,0.048,0.019
MAPK14 isoform 2 (UniProt Q16539),-0.008,-0.054,-0.028,0.222,-0.026,-0.086,0.001,–,0.765,-0.122
LYSMD3 (UniProt Q7Z3D4),-0.039,-0.039,-0.018,-0.273,0.066,0.307,0.058,0.041,-0.057,0.23
MPP5 (UniProt Q8N3R9),–,-0.091,-0.028,-0.003,-0.017,0.01,-0.033,0.115,-0.043,0.099
KLC1 isoform 10 (UniProt Q07866),–,-0.167,–,–,–,–,0.016,–,0.032,–
MDM2 isoform 11 (UniProt Q00987),–,-0.003,0.014,-0.004,–,0.044,–,0.009,0.054,-0.158
MEGF8 (UniProt Q7Z7M0),–,-0.015,0.113,-0.077,-0.167,-0.101,0.02,-0.028,0.068,-0.011
MDM1 (UniProt Q8TC05),-0.004,–,–,-1.42 (active),0.05,0.336,0.083,–,–,0.554 (active)
LRRC9 (UniProt Q6ZRR7),–,–,-0.065,0.032,–,-0.488,0.053,0.074,–,0.694 (active)
MAP4K4 isoform 6 (UniProt O95819),-0.002,-0.092,–,–,-0.038,–,0.102,–,0.016,–
KIF3C (UniProt O14782),-0.172,–,-0.177,-0.119,0,-0.002,-0.394,-0.031,–,0.152
MPDZ (UniProt O75970),0.046,–,0.127,0.099,-0.003,0.016,0.118,0.053,–,-0.066
KRAS isoform 2 (UniProt P01116),-0.023,–,-0.016,–,-0.022,–,-0.043,-0.062,–,–
MBTPS1 (UniProt Q14703),–,0.012,-0.008,0.114,-0.006,-0.164,-0.009,0.01,-0.001,-0.15
KMT2B (UniProt Q9UMN6),–,–,0.073,–,-0.034,–,0.073,-0.033,–,–
MED28 (UniProt Q9H204),0.132,–,0.021,-0.039,-0.034,0.394 (active),–,-0.012,–,-0.038
MAP4K2 (UniProt Q12851),-0.164,0.126,–,0.145,0.077,0.273,0.054,0.035,-0.126,-0.015
KIF21A (UniProt H0YI78),-0.11,0.052,–,–,-0.013,–,–,–,0.187,–
LSM11 (UniProt P83369),–,–,0.025,-0.123,0.009,0.039,0.011,0.123,–,-0.394

Target,log2 fold change (lapatinib),log2 fold change (pictilisib),log2 fold change (crizotinib),log2 fold change [1],log2 fold change (duvelisib),log2 fold change (gandotinib),log2 fold change (tozasertib),log2 fold change (doramapimod),log2 fold change (bafetinib),log2 fold change [2]
LY6E (UniProt Q16553),-0.026,0.071,–,-1.51 (active),–,0.412,0.079,–,-0.2,0.588
KIF26A (UniProt Q9ULI4),–,0.039,0.013,-0.065,-0.017,0.003,0.086,-0.002,-0.055,0.002
MRPL22 (UniProt Q9NWU5),-0.023,–,-0.047,-0.038,–,-0.018,–,0.016,–,0.05
MOCS3 (UniProt O95396),–,0.004,-0.127,-0.176,0.009,0.227,0.027,0.072,-0.054,0.348
MRC2 (UniProt Q9UBG0),–,–,-0.3,-0.192,-0.49,0.075,0.063,0.035,–,-0.184
MAPK7 (UniProt Q13164),-0.145,–,0.246,-0.083,–,0.161,-0.029,0.01,–,-0.099
MAP4K5 (UniProt Q9Y4K4),-0.035,0.044,–,0.013,-0.021,0.055,0.152,-0.04,-0.046,0.112
KIFC3 isoform 6 (UniProt Q9BVG8),–,-0.127,-0.21,-1.85 (active),0.089,0.111,-0.111,-0.034,-0.221,0.296
MAP3K4 isoform 2 (UniProt Q9Y6R4),–,–,0.044,–,–,–,–,-0.007,–,–
MARF1 (UniProt Q9Y4F3),–,-0.212,-0.021,0.035,-0.002,-0.1,-0.032,-0.004,-0.012,0.095
KIF18B (UniProt Q86Y91),-0.024,–,-0.008,–,0.068,–,-0.161,0.077,–,–
LRP1 (UniProt Q07954),-0.047,–,-0.488,–,–,–,0.239,0.022,–,–
MAP3K6 (UniProt O95382),–,–,–,–,–,–,-0.061,–,–,–
MAPKAP1 (UniProt Q9BPZ7),–,–,0.02,–,-0.192,–,0.113,-0.029,–,–
LGALS3BP (UniProt Q08380),-0.239,–,0.204,0.035,-0.149,0.197,0.115,-0.087,–,0.53
KRAS (UniProt P01116),0.019,–,0.017,-0.078,0.001,0.044,-0.013,0.006,–,0.145
MEX3A (UniProt A1L020),–,–,–,–,0.196,–,–,–,–,–
KRI1 (UniProt Q8N9T8),–,-0.072,-0.057,0.011,0.036,-0.022,0.014,0.023,0.009,0.045
LRIF1 (UniProt Q5T3J3),-0.094,–,0.019,-0.008,-0.133,0.006,0.039,0.026,–,-0.038
LYN isoform 2 (UniProt P07948),–,–,0.049,0.026,-0.357,0.891 (active),0.126,-0.076,–,-0.006
